Measured values published in PubChem BioAssay (EPA / NIEHS).
Several values for one entry are separate records, joined by “and”; a condition that tells them apart may be missing. Equal entries are not always repeated. Results filed as inconclusive are left out. A structure can be active in one record and inactive in another. Activity calls are given as the source filed them. How the source made its calls, unless noted: active means hit-call score of the fitted dose curve at least 0.9, where 1 is the maximum; inconclusive means response in the unintended direction; inactive means score below 0.9.

Assays:
[1] = target: Estrogen-related receptor gamma (Homo sapiens) (UniProt P62508); experiment: ATG_ERRg_TRANS: Attagene TRANS-FACTORIAL HepG2 Assay for human Estrogen-Related Receptor gamma (ERRg) (AID 2282977); details: HepG2 Attagene TRANS reporter, ERRg transactivation;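 further: hits increase reporter signal over DMSO so potencies reflect activators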
Estrogen-related receptor gamma (Homo sapiens), sequence (P62508 whole entry, looked up, the tested form may be a part): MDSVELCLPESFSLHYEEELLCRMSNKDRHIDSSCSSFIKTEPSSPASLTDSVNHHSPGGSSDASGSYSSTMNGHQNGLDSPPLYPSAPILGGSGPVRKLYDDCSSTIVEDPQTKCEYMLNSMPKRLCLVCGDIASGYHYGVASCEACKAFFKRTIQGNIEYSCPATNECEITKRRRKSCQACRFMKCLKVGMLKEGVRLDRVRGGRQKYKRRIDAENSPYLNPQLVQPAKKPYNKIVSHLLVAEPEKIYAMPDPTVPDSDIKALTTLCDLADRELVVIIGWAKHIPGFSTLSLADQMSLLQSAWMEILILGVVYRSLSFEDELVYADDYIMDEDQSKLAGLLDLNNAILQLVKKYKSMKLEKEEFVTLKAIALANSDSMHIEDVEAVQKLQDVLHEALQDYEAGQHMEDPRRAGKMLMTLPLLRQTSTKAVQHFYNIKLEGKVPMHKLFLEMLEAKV
Method in brief: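 Transient HepG2 transfectants, 24 h compound exposure, GAL4-UAS reporter mRNA by RT-PCR/6-FAM labelling/capillary electrophoresis; positive direction vs DMSO.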

[2] = target: Glucocorticoid receptor (Homo sapiens) (UniProt P04150); experiment: ATG_GR_TRANS: Attagene TRANS-FACTORIAL HepG2 Assay for human Glucocorticoid Receptor (GR) (AID 2282978); details: HepG2 Attagene TRANS GR reporter, mRNA transcription;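 further: activators score as hits since higher reporter transcript over DMSO is fitted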
Glucocorticoid receptor (Homo sapiens), sequence (P04150 whole entry, looked up, the tested form may be a part): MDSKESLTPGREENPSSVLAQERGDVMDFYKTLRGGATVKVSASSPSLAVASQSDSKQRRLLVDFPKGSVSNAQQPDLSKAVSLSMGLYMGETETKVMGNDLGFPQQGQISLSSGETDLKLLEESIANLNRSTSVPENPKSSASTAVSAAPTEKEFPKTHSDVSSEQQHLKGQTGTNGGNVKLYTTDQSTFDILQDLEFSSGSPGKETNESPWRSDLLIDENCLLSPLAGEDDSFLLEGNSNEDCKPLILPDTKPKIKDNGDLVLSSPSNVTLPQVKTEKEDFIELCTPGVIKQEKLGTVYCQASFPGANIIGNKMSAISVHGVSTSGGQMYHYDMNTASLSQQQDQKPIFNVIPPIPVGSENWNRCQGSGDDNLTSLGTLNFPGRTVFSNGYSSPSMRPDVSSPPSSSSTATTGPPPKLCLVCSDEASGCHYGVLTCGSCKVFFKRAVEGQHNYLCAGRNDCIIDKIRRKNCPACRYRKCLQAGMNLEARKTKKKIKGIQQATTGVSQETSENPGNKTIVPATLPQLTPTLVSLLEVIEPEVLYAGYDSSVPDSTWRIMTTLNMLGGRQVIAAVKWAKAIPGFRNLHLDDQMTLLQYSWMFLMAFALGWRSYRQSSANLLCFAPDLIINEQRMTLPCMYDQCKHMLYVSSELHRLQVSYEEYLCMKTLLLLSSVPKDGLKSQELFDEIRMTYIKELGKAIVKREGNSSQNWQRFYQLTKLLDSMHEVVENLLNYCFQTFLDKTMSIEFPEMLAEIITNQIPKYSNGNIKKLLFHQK
Method in brief: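 Fluorescent capillary-electrophoresis quantitation of reporter mRNA is the readout, taken 24 h after dosing human HepG2 cells carrying transiently transfected GAL4-UAS reporter units activated by chimeric NR-GAL4 fusions; activity scored as induction over DMSO.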

[3] = target: Oxysterols receptor LXR-alpha (Homo sapiens) (UniProt Q13133); experiment: ATG_LXRa_TRANS: Attagene TRANS-FACTORIAL HepG2 Assay for human Liver X Receptor alpha (LXRa) (AID 2282980); details: HepG2 Attagene TRANS reporter, LXRa transactivation
Oxysterols receptor LXR-alpha (Homo sapiens), sequence (Q13133 whole entry, looked up): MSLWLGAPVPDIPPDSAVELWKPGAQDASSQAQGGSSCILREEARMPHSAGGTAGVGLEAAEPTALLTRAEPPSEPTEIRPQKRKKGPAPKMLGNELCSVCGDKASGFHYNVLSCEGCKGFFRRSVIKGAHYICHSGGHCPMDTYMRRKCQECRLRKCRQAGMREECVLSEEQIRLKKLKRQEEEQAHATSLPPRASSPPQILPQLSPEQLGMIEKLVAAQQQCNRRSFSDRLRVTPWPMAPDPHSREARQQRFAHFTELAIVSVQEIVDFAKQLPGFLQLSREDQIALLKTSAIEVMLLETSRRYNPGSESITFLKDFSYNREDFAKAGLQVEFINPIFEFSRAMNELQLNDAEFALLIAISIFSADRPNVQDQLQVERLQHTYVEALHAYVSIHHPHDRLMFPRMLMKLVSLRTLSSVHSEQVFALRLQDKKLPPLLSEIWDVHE
Method in brief: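 Transient HepG2 transfectants, 24 h dosing, RT-PCR/CE mRNA reporter quantitation; gain-of-signal vs DMSO.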

[4] = target: Oxysterols receptor LXR-beta (Homo sapiens) (UniProt P55055); experiment: ATG_LXRb_TRANS: Attagene TRANS-FACTORIAL HepG2 Assay for human Liver X Receptor beta (LXRb) (AID 2282981); details: HepG2 Attagene TRANS GAL4-LXRb reporter, mRNA
Oxysterols receptor LXR-beta (Homo sapiens), sequence (P55055 whole entry, looked up, the tested form may be a part): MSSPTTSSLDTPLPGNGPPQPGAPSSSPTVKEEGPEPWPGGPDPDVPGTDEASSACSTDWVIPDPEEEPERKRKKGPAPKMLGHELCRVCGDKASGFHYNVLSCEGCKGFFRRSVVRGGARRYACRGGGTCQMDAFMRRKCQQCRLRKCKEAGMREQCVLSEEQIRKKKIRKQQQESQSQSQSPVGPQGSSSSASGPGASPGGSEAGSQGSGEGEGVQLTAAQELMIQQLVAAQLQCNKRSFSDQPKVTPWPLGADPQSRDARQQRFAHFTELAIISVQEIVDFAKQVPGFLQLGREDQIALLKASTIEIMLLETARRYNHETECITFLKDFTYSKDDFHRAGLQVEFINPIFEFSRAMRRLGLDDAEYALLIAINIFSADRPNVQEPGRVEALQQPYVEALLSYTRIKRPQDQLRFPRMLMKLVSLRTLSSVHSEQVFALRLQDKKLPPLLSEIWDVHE
Method in brief: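 Cells: HepG2, transiently transfected with GAL4-UAS reporter units plus LXRb-Gal4 fusion. Treatment: 24 h. Detection: reporter mRNA by RT-PCR, 6-FAM labelling, HpaI digestion, capillary electrophoresis.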

[5] = target: Hepatocyte nuclear factor 4-alpha (Homo sapiens) (UniProt P41235); experiment: ATG_HNF4a_TRANS: Attagene TRANS-FACTORIAL HepG2 Assay for human Hepatocyte Nuclear Factor 4 alpha (HNF4a) (AID 2282982); details: HepG2 HNF4a transactivation reporter, mRNA readout
Hepatocyte nuclear factor 4-alpha (Homo sapiens), sequence (P41235 whole entry, looked up): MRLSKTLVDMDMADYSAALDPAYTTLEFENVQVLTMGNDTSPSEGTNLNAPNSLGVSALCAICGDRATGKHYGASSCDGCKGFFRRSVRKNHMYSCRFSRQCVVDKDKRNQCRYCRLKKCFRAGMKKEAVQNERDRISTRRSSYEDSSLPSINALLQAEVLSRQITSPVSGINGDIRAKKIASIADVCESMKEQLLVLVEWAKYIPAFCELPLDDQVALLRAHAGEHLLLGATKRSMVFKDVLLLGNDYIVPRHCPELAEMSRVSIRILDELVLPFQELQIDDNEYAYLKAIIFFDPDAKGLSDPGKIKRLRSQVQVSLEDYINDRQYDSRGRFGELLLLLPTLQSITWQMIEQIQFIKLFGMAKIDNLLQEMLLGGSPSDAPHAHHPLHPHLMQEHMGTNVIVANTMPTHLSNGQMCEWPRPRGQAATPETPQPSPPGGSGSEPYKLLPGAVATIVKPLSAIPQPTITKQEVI
Method in brief: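 Transfected HepG2 reporter cells are dosed for 24 h; reporter RNA is reverse-transcribed, amplified, fluorescently labelled and HpaI-digested before CE sizing. Positive-direction fit against DMSO.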

[6] = ATG_M_06_TRANS: Attagene TRANS-FACTORIAL HepG2 Assay for M06 Transcription Factor (Internal Marker) (AID 2282983); details: HepG2 Attagene TRANS M06 internal marker reporter;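 on AC50: potency for rise in reporter mRNA above DMSO baseline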
Method in brief: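 Measured by capillary electrophoresis of fluorescently labelled RT-PCR products, this endpoint reflects reporter mRNA in HepG2 cells harbouring exogenous NR-GAL4 reporter constructs after 24 h exposure, with DMSO as baseline.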

[7] = ATG_M_32_TRANS: Attagene TRANS-FACTORIAL HepG2 Assay for M32 Transcription Factor (Internal Marker) (AID 2282984); details: HepG2 Attagene TRANS M32 internal marker reporter
Method in brief: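 Using transiently transfected HepG2 cells exposed to test chemicals for 24 h, reporter transcripts are converted to labelled cDNA fragments and quantified by capillary electrophoresis. DMSO defines the activity baseline.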

[8] = target: Nuclear receptor subfamily 4 group A member 2 (Homo sapiens) (UniProt P43354); experiment: ATG_NURR1_TRANS: Attagene TRANS-FACTORIAL HepG2 Assay for human Nuclear Receptor Related Protein 1 (NURR1) (AID 2282985); details: HepG2 Attagene TRANS reporter, mRNA readout
Nuclear receptor subfamily 4 group A member 2 (Homo sapiens), sequence (P43354 whole entry, looked up): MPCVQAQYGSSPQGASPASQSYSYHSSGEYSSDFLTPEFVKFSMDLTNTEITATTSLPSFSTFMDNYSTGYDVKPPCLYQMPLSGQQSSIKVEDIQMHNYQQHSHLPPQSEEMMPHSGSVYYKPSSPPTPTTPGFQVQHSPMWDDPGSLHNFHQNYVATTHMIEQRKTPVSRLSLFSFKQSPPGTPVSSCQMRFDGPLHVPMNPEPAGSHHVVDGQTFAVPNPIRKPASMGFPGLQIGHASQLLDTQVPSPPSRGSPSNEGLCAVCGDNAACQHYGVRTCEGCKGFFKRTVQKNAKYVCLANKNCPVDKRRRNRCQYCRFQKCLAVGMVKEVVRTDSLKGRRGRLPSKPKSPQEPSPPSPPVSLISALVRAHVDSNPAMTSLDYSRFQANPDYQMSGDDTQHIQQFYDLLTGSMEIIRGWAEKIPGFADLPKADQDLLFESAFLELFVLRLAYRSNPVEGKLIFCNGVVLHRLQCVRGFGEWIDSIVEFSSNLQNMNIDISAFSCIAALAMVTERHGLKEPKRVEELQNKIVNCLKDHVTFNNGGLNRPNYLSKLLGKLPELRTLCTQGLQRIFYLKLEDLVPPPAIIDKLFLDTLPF
Method in brief: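 Cells: HepG2, transiently transfected. Exposure: 24 h. Detection: fluorescence of labelled RT-PCR products separated by capillary electrophoresis; upward fit versus DMSO.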

[9] = target: Transcriptional activator Myb (Homo sapiens) (UniProt P10242); experiment: ATG_Myb_CIS: Attagene CIS-FACTORIAL HepG2 Assay for human Myeloblastosis (Myb) Proto-Oncogene Transcription Factor (AID 2282986; active means hit-call score of the fitted dose curve at least 0.9, where 1 is the maximum; inactive means score below 0.9); details: HepG2 Attagene CIS-FACTORIAL Myb reporter transcription; actives raise or lower the signal
Transcriptional activator Myb (Homo sapiens), sequence (P10242 whole entry, looked up): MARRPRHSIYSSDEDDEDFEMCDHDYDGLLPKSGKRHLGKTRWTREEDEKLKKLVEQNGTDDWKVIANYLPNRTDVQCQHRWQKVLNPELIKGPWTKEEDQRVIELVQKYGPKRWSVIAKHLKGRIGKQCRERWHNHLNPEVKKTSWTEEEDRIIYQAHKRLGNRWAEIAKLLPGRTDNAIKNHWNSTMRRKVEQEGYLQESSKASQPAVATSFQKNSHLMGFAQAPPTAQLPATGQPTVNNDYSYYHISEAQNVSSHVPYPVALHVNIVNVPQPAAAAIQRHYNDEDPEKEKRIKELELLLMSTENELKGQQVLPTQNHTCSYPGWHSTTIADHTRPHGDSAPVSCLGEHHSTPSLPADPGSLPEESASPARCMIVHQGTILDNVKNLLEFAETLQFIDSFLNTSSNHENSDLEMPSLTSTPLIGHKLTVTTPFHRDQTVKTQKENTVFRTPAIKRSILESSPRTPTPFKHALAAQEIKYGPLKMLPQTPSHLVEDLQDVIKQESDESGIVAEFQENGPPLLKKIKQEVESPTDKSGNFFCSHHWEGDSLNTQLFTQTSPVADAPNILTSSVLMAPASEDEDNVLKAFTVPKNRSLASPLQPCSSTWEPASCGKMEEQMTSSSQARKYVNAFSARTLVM
Method in brief: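 Reporter transcript levels, quantified by fluorescent RT-PCR and capillary electrophoresis, serve as the read-out. Transfected HepG2 cells carrying cis-promoter reporter units are dosed for 24 hours, and curves are fitted bidirectionally against DMSO controls.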

[10] = target: Bile acid receptor (Homo sapiens) (UniProt Q96RI1); experiment: ATG_FXR_TRANS: Attagene TRANS-FACTORIAL HepG2 Assay for Farnesoid X Receptor (FXR) (AID 2282979); details: HepG2 Attagene TRANS FXR-GAL4 reporter transcription;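 further: hits raise reporter mRNA above DMSO so AC50 marks FXR activation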
Bile acid receptor (Homo sapiens), sequence (Q96RI1 whole entry, looked up, the tested form may be a part): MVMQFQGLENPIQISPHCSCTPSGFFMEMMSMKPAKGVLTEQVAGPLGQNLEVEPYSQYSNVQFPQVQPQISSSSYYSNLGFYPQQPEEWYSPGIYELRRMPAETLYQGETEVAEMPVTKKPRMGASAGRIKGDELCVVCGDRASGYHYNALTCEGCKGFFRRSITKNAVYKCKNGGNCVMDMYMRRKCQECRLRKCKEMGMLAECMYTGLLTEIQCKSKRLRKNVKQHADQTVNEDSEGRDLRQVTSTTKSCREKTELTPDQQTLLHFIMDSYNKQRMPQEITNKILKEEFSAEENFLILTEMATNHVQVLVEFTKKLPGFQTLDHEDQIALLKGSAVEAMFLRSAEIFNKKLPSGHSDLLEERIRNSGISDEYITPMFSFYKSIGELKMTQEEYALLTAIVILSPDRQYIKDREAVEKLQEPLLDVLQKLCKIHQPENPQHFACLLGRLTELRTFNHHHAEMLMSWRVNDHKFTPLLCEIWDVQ
Method in brief: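 Chimeric FXR-GAL4 activity in transiently transfected human HepG2 liver cells is scored as induction of reporter mRNA after 24 h of dosing. Detection uses RT-PCR with fluorescent labelling and capillary electrophoresis, with DMSO serving as baseline.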

Measured: AC50

O=S(=O)(OCCOC(F)(F)F)C(F)(F)F
inactive: [1] | [2] | [3] | [4] | [5] | [6] | [7] | [8]

[Co]
inactive: [1] | [3] | [4] | [7] | [8] | [9]

O=C(O)C(F)(F)C(F)(F)C(F)(F)C(F)(F)C(F)(F)C(F)(F)C(F)(F)C(F)(F)C(F)(F)C(F)(F)C(F)(F)C(F)(F)F
inactive: [1] | [2] | [10] | [3] | [4] | [5] | [6] | [7] | [8]

C#C[C@]1(O)CC[C@H]2[C@@H]3CCc4cc(OC)ccc4[C@H]3CC[C@@]21C
inactive: [1] | [2] | [3] | [4] | [5] | [6] | [7] | [9]

Cc1ccc(S(=O)(=O)NCl)cc1
inactive: [1] | [2] | [3] | [5] | [6] | [8] | [9]

FC(F)(F)C(F)(F)C(F)(F)C(F)(F)C(F)(F)C(F)(F)CCS
inactive: [1] | [3] | [4] | [6] | [7] | [8]

CCO[Si](CCC(F)(F)C(F)(F)C(F)(F)C(F)(F)C(F)(F)C(F)(F)F)(OCC)OCC
inactive: [1] | [2] | [3] | [4] | [5] | [6] | [7] | [8]

CC/C=C\CCOC(C)=O
inactive: [1] | [2] | [10] | [3] | [4] | [6] | [7] | [8]

O=C(O)C(F)(OC(F)(F)C(F)(OC(F)(F)C(F)(OC(F)(F)C(F)(F)C(F)(F)F)C(F)(F)F)C(F)(F)F)C(F)(F)F (centres undefined)
inactive: [1] | [2] | [10] | [3] | [4] | [6] | [8]

FC(F)(F)C(F)(F)C(F)(F)C(F)(F)C(F)(F)C(F)(F)C(F)(F)Br
inactive: [1] | [2] | [3] | [4] | [5] | [6] | [7] | [9]

CCCCCCOC(=O)c1ccccc1O
inactive: [1] | [2] | [10] | [3] | [5] | [6] | [8] | [9]

CC(Cc1ccc(O)c(O)c1)C(C)Cc1ccc(O)c(O)c1 (centres undefined)
active: [8] 57.1 µM
inactive: [1] | [2] | [3] | [5] | [6] | [7]

Cc1cc(C)cc(O)c1
inactive: [1] | [2] | [3] | [4] | [5]

Nc1ccc(S(=O)(=O)Nc2nccs2)cc1
inactive: [1] | [2] | [3] | [4] | [5] | [6] | [7] | [8]

FC(F)(F)C(F)(F)CNCC(F)(F)C(F)(F)F
inactive: [1] | [3] | [4] | [5] | [6] | [7] | [8]

O=C(Cl)C(F)(F)C(F)(F)C(F)(F)C(F)(F)C(F)(F)C(F)(F)C(F)(F)C(F)(F)F
active: [8] 24.9 µM
inactive: [1] | [2] | [10] | [5] | [6] | [7] | [9]

OCC(F)(F)C(F)(F)C(F)(F)C(F)(F)C(F)(F)C(F)F
inactive: [1] | [10] | [3] | [5] | [7] | [8] | [9]

O=C(O)C(F)(F)C(F)(F)C(F)(F)F
inactive: [1] | [2] | [10] | [3] | [4] | [5] | [6] | [7] | [8] | [9]

FC1CC(F)(F)C(F)(F)C1(F)F (centres undefined)
inactive: [1] | [2] | [3] | [4] | [7] | [9]

CC(=O)Nc1ccc(N=Nc2cc(C)ccc2O)cc1
inactive: [1] | [10] | [4] | [5] | [6] | [7] | [8]

c1ccc(B(c2ccccc2)c2ccccc2)cc1
inactive: [1] | [2] | [3] | [5] | [6] | [7] | [9]

OCCCC(F)(F)C(F)(F)C(F)(F)C(F)(F)C(F)(F)C(F)(F)C(F)(F)F
active: [6] 79.1 µM | [8] 16.6 µM and 17.2 µM | [9] 81.7 µM
inactive: [1] | [2] | [3] | [4] | [7] | [9]

O=C(O)C(F)(F)C(F)(F)C(F)F
inactive: [1] | [2] | [3] | [4] | [5] | [6] | [7] | [8] | [9]

O=C(O)C(F)(F)C(F)(F)C(F)(F)C(F)(F)C(F)(F)C(F)(F)C(F)(F)C(F)(F)C(F)(F)C(F)F
active: [3] 50 µM | [4] 78 µM | [8] 28.2 µM
inactive: [1] | [5] | [6] | [7]

C=C(C)C(=O)OCC(F)(F)C(F)(F)C(F)(F)F
inactive: [1] | [2] | [10] | [3] | [4] | [6] | [7] | [8]

CCCCC(CC)COP(=O)(O)OCC(CC)CCCC (centres undefined)
inactive: [1] | [2] | [7]

O=S(=O)(OCC(F)F)C(F)(F)F
inactive: [1] | [2] | [10] | [3] | [4] | [6] | [8]

CC/C=C\CCOC(=O)c1ccccc1
inactive: [1] | [2] | [3] | [4] | [5] | [7] | [8] | [9]

CCCCCCCCCCCCCCCC[N+](C)(C)Cc1ccccc1
active: [1] 45.2 µM | [5] 24.8 µM
inactive: [2] | [10] | [3] | [4] | [8]

O=C(O)C(F)(F)C(F)(F)C(F)(F)C(F)(F)F
inactive: [1] | [2] | [3] | [4] | [6] | [7]

CCCCOc1ccc(N)cc1
inactive: [1] | [10] | [3] | [4] | [7] | [9]

FC(F)(F)C(F)(F)C(F)(F)CI
inactive: [1] | [3] | [4] | [5] | [9]

C=CC(F)(F)C(F)(F)C(F)(F)C(F)(F)C(F)(F)C(F)(F)C(F)(F)C(F)(F)F
inactive: [1] | [2] | [3] | [4] | [5] | [6] | [7] | [8] | [9]

CC(C)(C)C(=O)CC(=O)C(F)(F)C(F)(F)C(F)(F)F
inactive: [1] | [2] | [10] | [4] | [6] | [7] | [8] | [9]

CCCCCCCOC(=O)c1ccccc1C(=O)OCCCCCCC
inactive: [1] | [5] | [6] | [8] | [9]

OCC(F)(F)C(F)(F)C(F)(F)C(F)(F)C(F)(F)C(F)(F)F
inactive: [2] | [10] | [4] | [8] | [9]

CCc1ccc(C(c2ccc(CC)cc2)C(Cl)Cl)cc1
inactive: [2] | [10] | [4] | [6] | [7] | [8] | [9]

C=CC(F)(F)C(F)(F)C(F)(F)C(F)(F)C(F)(F)C(F)(F)C(F)(F)C(F)(F)C=C
inactive: [2] | [10] | [3] | [4] | [7] | [9]

CCc1c(Br)c(Br)c(Br)c(Br)c1Br
active: [8] 26.8 µM
inactive: [1] | [3] | [6] | [7] | [9]

CC(C)c1ccccc1N
inactive: [1] | [5] | [7] | [8]

O=C(O)C(F)(F)C(F)(F)C(F)(F)C(F)(F)C(F)(F)C(F)(F)C(F)(F)C(F)(F)Cl
active: [10] 82.3 µM | [8] 31.2 µM
inactive: [2] | [10] | [3] | [4] | [5] | [6] | [7] | [8] | [9]

CCN(CC)c1ccc2c(C)cc(=O)oc2c1
inactive: [2] | [10] | [4] | [7] | [8]
active: [3] 26.2 µM

CCCCCCCCC(F)(F)C(F)(F)C(F)(F)C(F)(F)C(F)(F)C(F)(F)F
inactive: [2] | [10] | [4] | [6] | [7] | [8] | [9]

O=C(O)C(F)(OC(F)(F)C(F)(OC(F)(F)C(F)(F)C(F)(F)F)C(F)(F)F)C(F)(F)F (centres undefined)
active: [8] 98.8 µM
inactive: [2] | [3] | [4] | [5] | [6] | [7] | [8]

OCC(F)(F)C(F)(F)C(F)(F)C(F)F
inactive: [2] | [3] | [4] | [5] | [6] | [7] | [9]
